Inconclusive results are not listed. Calls of active or inactive are those of the source. Unless noted, calls follow the shape of the dose curve; as a rule, active = well fitted curve in the direction sought with a large enough effect in the repeat runs; inconclusive = weak or mixed curves; inactive = no such curve, though single readings can be large; an effect the other way counts as inactive or inconclusive.
What was measured:
[1] = qHTS assay for small molecule agonists of the p53 signaling pathway (AID 651631; calls by dose curve; also: nearly all actives have a fitted effect of over 15% in size); conditions: HCT-116 p53RE-bla reporter, beta-lactamase FRET ratio, 16 h; series mostly up to 73.3 µM
Summary of the method: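 HCT-116 cells carrying a beta-lactamase reporter under p53 response elements were dosed with compound for 16 h at 37 °C. LiveBLAzer B/G FRET substrate was then added for 2 h at room temperature, and fluorescence intensity was read to detect pathway agonism.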

[2] = qHTS assay for small molecule agonists of the p53 signaling pathway - cell viability (AID 651633; calls by dose curve; also: nearly all actives have a fitted effect of over 30% in size); conditions: p53RE-bla HCT-116 viability, ATP luminescence, 16 h; series mostly up to 83.3 µM
Summary of the method: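 p53RE-bla cells were treated with compound for 16 hours at 37 C. Cytotoxicity was then measured as CellTiter-Glo luminescence after 30 min at room temperature.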

[3] = qHTS assay for small molecules that induce genotoxicity in human embryonic kidney cells expressing luciferase-tagged ATAD5 - cell viability (AID 651634; calls by dose curve; also: nearly all actives have a fitted effect of over 25% in size); conditions: HEK293T ATAD5-luc cells viability, CellTiter-Fluor, 15.5 h; series mostly up to 83.3 µM
Summary of the method: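 15.5 hr compound or vehicle exposure of HEK293T cells expressing luciferase-tagged ATAD5 at 37C; live-cell protease activity is read by fluorescence after 30 min of CellTiter-Fluor.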

[4] = qHTS assay for small molecule disruptors of the mitochondrial membrane potential - cell viability (AID 720634; calls by dose curve;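 also: human HepG2 liver cancer cells; nearly all actives have a fitted effect of over 20% in size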); conditions: HepG2 viability, ATP luminescence (CellTiter-Glo), 1 h; series mostly up to 83.2 µM
Summary of the method: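 In this qHTS format, HepG2 cells plated overnight were pinned with compound, incubated 1 hr, and assayed for ATP luminescence with CellTiter-Glo after m-MPI dye addition.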

[5] = qHTS assay for small molecule disruptors of the mitochondrial membrane potential (AID 720635); conditions: HepG2 mitochondrial membrane potential, Mito-MPS dye ratio; series mostly up to 83.2 µM
Summary of the method: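 HepG2 cells exposed to compound 1 hr at 37C, then Mito-MPS dye 30 min. Ratio read of aggregate (540/590 nm) versus monomer (490/535 nm) fluorescence.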

[6] = qHTS assay to test for compound auto fluorescence at 590 nm (red) in HepG2 cells (AID 720674); conditions: HepG2 autofluorescence, red 540/590 nm, 1 h; series mostly up to 91.3 µM
Summary of the method: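 Seeding: 2,000 HepG2 cells/well, MEM/10% FBS, overnight 37 C. Dosing: compound vs DMSO. Incubation: 1 hr, 37 C, 5% CO2. Read: fluorescence 540 ex/590 em, Rose Bengal sodium as red reference.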

[7] = qHTS assay to test for compound auto fluorescence at 535 nm (green) in HepG2 cells (AID 720675); conditions: green autofluorescence 485/535 nm, 1 h; series mostly up to 91.3 µM
[8] = qHTS assay to test for compound auto fluorescence at 460 nm (blue) in HEK293 cells (AID 720678); conditions: blue autofluorescence 405/460 nm; series mostly up to 91.3 µM
Summary of the method: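 HEK293 cells (2,000/well, medium with 10% dialyzed FBS) attached 4-5 hr, then exposed to compound overnight at 37C, 5% CO2. Blue fluorescence read at 405/460 nm, with triamterene as reference fluorophore.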

[9] = qHTS assay to test for compound auto fluorescence at 590 nm (red) in HEK293 cells (AID 720679); conditions: red autofluorescence 540/590 nm; series mostly up to 91.3 µM
Summary of the method: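 HEK293 cells (2,000/well, 10% dialyzed FBS) attached 4-5 hr, then dosed with compound or DMSO and incubated overnight at 37C, 5% CO2. Red fluorescence read at 540/590 nm, Rose Bengal sodium as reference fluorophore.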

Measured: Potency

CCCSC(=O)N(CCC)CCC
inactive: all assays above

COP(=S)(OC)Oc1ccc(S(N)(=O)=O)cc1
not listed: [7] | [9]
inactive: all other assays above

COc1ccc(C(=O)N2CCCC2=O)cc1
inactive: [1] | [2] | [3] | [6] | [8]

CCOP(=S)(OCC)Oc1nc(Cl)n(C(C)C)n1
inactive: all assays above

— PubChem BioAssay (Tox21)
